What all share (test): DAPPL (digital affinity profiling via proximity ligation, sequencing); 10 mM Tris-HCl pH 7.5, 50 mM NaCl, 1 mM DTT, 4% glycerol, room temperature, 30 min; GST-TFs on glutathione beads, 16-mer random dsDNA library, 0.1% formaldehyde crosslink after washing; high values mean tight binding
Details in all cases: protein: recombinant; tags: N-terminal GST; dsDNA, one strand shown

Assay [1] concerns the target T1, FLI1 (Homo sapiens, UniProt Q01543 1-452).
T1 sequence: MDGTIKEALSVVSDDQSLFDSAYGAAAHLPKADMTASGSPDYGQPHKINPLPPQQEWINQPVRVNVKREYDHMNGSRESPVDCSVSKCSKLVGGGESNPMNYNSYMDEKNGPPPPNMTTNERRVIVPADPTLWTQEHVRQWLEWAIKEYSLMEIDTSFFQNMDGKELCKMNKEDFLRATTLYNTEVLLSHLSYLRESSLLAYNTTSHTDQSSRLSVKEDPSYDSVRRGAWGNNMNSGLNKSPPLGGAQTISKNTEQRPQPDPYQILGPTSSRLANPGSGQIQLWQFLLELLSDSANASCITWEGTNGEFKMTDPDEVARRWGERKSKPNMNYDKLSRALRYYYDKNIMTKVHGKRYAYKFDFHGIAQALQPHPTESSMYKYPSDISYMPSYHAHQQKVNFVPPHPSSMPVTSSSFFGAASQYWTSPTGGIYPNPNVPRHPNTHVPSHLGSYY
Put shortly: (§1)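 Binding signal is each hexamer's read frequency for a factor divided by its frequency in the tag-only sample. The factors were GST-fused human transcription factors from yeast, captured on glutathione beads, DNA-barcoded and pooled with that sample. Pools were incubated with 200 nmole of a random double-stranded 16-mer DNA library in Tris/NaCl/DTT/glycerol buffer at room temperature for 30 min, then washed, crosslinked with 0.1% formaldehyde, proximity-ligated with BsaI/T4 ligase (1 h, 37 °C), PCR-amplified and sequenced on an Illumina NextSeq500.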

Assay [2] has as its target T2, ELK1 (Homo sapiens, UniProt P19419 1-428).
T2 sequence: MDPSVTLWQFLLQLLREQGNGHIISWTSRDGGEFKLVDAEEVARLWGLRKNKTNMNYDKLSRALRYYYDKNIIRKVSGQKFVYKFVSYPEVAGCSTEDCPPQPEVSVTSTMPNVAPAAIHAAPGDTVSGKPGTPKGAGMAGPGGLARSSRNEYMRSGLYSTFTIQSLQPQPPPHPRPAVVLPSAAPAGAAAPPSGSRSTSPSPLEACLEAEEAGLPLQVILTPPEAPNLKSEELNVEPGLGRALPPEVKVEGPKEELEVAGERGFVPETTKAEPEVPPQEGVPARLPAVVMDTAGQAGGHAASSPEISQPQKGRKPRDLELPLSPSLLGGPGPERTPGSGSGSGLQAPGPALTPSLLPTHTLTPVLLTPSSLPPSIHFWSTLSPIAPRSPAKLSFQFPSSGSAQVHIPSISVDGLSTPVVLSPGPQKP
The procedure, abridged: as §1

Assay [3] has as its target T3, GABPA (Homo sapiens, UniProt Q06546 1-454).
T3 sequence: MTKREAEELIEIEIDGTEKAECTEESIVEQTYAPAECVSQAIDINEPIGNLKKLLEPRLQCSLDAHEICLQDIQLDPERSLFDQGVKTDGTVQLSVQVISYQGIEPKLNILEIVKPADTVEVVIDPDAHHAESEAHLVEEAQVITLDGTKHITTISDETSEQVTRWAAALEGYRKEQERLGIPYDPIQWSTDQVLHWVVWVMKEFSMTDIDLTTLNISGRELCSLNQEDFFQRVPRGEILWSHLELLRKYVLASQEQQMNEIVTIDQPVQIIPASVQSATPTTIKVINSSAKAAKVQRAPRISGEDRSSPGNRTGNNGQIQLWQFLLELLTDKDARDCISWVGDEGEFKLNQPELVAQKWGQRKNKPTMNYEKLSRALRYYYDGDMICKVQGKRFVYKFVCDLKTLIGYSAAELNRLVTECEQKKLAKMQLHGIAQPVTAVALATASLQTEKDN
Put shortly: as §1

Assay [4] has as its target T4, ERG (Homo sapiens, UniProt P11308 1-479).
T4 sequence: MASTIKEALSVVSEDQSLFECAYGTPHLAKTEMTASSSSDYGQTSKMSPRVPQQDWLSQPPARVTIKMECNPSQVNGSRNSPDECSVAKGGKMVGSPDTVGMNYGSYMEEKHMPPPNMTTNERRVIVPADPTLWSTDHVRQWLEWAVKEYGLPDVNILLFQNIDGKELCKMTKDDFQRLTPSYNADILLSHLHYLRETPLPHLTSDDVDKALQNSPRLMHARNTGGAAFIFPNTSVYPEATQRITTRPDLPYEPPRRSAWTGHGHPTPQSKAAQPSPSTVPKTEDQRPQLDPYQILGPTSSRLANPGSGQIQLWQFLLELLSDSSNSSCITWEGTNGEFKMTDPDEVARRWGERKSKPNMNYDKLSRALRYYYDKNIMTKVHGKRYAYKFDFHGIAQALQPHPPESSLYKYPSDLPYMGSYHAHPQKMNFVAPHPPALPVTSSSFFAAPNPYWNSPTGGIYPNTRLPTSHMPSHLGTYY
The procedure, abridged:
as §1

In assay [5] the target is ELF1 (Homo sapiens, UniProt P32519 1-619). Put shortly: as §1
Sequence of ELF1 (P32519 whole entry): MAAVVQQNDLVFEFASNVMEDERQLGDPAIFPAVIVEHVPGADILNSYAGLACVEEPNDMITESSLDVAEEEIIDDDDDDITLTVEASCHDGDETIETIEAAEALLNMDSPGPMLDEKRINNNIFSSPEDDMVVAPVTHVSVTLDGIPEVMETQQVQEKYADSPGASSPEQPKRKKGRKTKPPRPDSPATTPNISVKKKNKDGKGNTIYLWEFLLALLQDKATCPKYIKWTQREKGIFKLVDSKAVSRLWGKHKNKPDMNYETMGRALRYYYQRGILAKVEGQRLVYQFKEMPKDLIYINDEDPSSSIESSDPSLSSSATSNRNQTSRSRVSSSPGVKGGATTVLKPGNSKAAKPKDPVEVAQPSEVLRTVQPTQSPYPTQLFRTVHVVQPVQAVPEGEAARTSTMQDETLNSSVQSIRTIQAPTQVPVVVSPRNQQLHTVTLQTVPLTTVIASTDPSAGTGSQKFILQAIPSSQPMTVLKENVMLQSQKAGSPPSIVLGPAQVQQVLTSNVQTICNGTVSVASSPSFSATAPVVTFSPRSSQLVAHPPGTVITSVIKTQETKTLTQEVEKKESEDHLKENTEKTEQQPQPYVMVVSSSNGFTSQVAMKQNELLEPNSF
Assay [6] deals with T5, EHF (Homo sapiens, UniProt Q9NZC4 1-300).
T5 sequence: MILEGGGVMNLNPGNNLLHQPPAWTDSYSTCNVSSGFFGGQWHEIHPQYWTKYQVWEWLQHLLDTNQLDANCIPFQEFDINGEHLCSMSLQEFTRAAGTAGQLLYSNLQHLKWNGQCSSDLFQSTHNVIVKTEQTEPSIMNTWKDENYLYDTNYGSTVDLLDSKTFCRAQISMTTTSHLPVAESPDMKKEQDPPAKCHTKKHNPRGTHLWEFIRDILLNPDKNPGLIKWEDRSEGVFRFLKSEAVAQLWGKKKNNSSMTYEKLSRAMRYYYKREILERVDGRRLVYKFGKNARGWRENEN
The procedure, abridged:
as §1

In assay [7] the target is SPI1 (Homo sapiens, UniProt P17947 1-270). Put shortly:
as §1

Assay [8] addresses SPIB (Homo sapiens, UniProt Q01892 1-262). Put shortly:
as §1

For assay [9], the target named is T6, ELK3 (Homo sapiens, UniProt P41970 1-407).
T6 sequence: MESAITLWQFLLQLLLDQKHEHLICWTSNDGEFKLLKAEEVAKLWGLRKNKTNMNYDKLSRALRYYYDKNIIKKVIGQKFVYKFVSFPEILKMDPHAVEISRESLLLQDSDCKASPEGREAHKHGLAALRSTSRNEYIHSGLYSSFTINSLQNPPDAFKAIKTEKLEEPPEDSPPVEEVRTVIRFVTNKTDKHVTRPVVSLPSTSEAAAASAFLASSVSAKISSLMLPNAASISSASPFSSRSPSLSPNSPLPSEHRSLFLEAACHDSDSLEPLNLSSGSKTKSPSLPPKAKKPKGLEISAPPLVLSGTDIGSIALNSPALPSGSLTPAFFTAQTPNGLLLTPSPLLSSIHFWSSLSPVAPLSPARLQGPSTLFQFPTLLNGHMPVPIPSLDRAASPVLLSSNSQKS
Put shortly:
as §1

Experimental findings from article PMC7862700, “An all-to-all approach to the identification of sequence-specific readers for epigenetic DNA modifications on cytosine” are described below.

Sequence of SPIB (Q01892 whole entry): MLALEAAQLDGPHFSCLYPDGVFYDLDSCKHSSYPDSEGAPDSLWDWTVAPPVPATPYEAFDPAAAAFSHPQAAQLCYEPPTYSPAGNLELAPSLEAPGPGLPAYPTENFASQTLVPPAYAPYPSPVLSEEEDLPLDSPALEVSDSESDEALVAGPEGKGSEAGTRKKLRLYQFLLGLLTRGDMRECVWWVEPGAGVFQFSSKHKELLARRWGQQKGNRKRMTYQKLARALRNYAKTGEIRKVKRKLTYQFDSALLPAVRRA

Regarding CTGAAA, the binding signal in assay [1] was 1.16 fold enrichment (6-mer frequency, TF over GST control); in assay [2], 1.14 fold enrichment (6-mer frequency, TF over GST control); in assay [3], 1.1 fold enrichment (6-mer frequency, TF over GST control); in [4], 1.04 fold enrichment (6-mer frequency, TF over GST control); in [5], 1.19 fold enrichment (6-mer frequency, TF over GST control); in assay [6], 1.09 fold enrichment (6-mer frequency, TF over GST control). Moreover, the binding signal in assay [7] is 1.19 fold enrichment (6-mer frequency, TF over GST control); in assay [8], 1.24 fold enrichment (6-mer frequency, TF over GST control); in [9] it was 1.03 fold enrichment (6-mer frequency, TF over GST control).

For ACTACC, the binding signal in assay [1] was 1.61 fold enrichment (6-mer frequency, TF over GST control); in [2] it was 1.72 fold enrichment (6-mer frequency, TF over GST control); in [3] it was 1.67 fold enrichment (6-mer frequency, TF over GST control); in [4], 1.63 fold enrichment (6-mer frequency, TF over GST control); in assay [5], 1.71 fold enrichment (6-mer frequency, TF over GST control); in assay [6], 1.51 fold enrichment (6-mer frequency, TF over GST control). The binding signal in assay [7] was 1.69 fold enrichment (6-mer frequency, TF over GST control); in assay [8], 1.69 fold enrichment (6-mer frequency, TF over GST control); in [9], 1.63 fold enrichment (6-mer frequency, TF over GST control).

For ACCCTT, the binding signal in assay [1] was 1.3 fold enrichment (6-mer frequency, TF over GST control); in [2] it was 1.23 fold enrichment (6-mer frequency, TF over GST control); in [3] it was 1.23 fold enrichment (6-mer frequency, TF over GST control); in [4], 1.19 fold enrichment (6-mer frequency, TF over GST control); in assay [5], 1.16 fold enrichment (6-mer frequency, TF over GST control); in [6], 1.18 fold enrichment (6-mer frequency, TF over GST control). In addition, the binding signal in [7] was 1.21 fold enrichment (6-mer frequency, TF over GST control); in assay [8], 1.19 fold enrichment (6-mer frequency, TF over GST control); in [9], 1.2 fold enrichment (6-mer frequency, TF over GST control).

With AATCCT, the binding signal is 1.46 fold enrichment (6-mer frequency, TF over GST control) in assay [1]; 1.31 fold enrichment (6-mer frequency, TF over GST control) in [2]; 1.34 fold enrichment (6-mer frequency, TF over GST control) in assay [3]; 1.41 fold enrichment (6-mer frequency, TF over GST control) in [4]; 1.36 fold enrichment (6-mer frequency, TF over GST control) in assay [5]; 1.33 fold enrichment (6-mer frequency, TF over GST control) in [6]. Besides, the binding signal in assay [7] is 1.37 fold enrichment (6-mer frequency, TF over GST control); in assay [8] it was 1.38 fold enrichment (6-mer frequency, TF over GST control); in assay [9] it was 1.46 fold enrichment (6-mer frequency, TF over GST control).

In the case of CTGAAT, the binding signal in assay [1] was 1.23 fold enrichment (6-mer frequency, TF over GST control); in [2], 1.37 fold enrichment (6-mer frequency, TF over GST control); in assay [3], 1.36 fold enrichment (6-mer frequency, TF over GST control); in assay [4], 1.36 fold enrichment (6-mer frequency, TF over GST control); in assay [5], 1.31 fold enrichment (6-mer frequency, TF over GST control); in [6], 1.31 fold enrichment (6-mer frequency, TF over GST control). Besides, the binding signal in assay [7] was 1.36 fold enrichment (6-mer frequency, TF over GST control); in assay [8], 1.26 fold enrichment (6-mer frequency, TF over GST control); in assay [9], 1.23 fold enrichment (6-mer frequency, TF over GST control).

As for CAATAA, the binding signal is 1.12 fold enrichment (6-mer frequency, TF over GST control) in assay [1]; 1.07 fold enrichment (6-mer frequency, TF over GST control) in assay [2]; 1.25 fold enrichment (6-mer frequency, TF over GST control) in [3]; 1.13 fold enrichment (6-mer frequency, TF over GST control) in assay [4]; 1.13 fold enrichment (6-mer frequency, TF over GST control) in [5]; 1.15 fold enrichment (6-mer frequency, TF over GST control) in assay [6]. Besides, the binding signal in assay [7] is 1.14 fold enrichment (6-mer frequency, TF over GST control); in assay [8], 1.11 fold enrichment (6-mer frequency, TF over GST control); in assay [9] it was 1.2 fold enrichment (6-mer frequency, TF over GST control).

Consider TCTTCT, for which the binding signal in assay [1] was 1.3 fold enrichment (6-mer frequency, TF over GST control); in assay [2], 1.29 fold enrichment (6-mer frequency, TF over GST control); in assay [3], 1.21 fold enrichment (6-mer frequency, TF over GST control); in assay [4] it was 1.23 fold enrichment (6-mer frequency, TF over GST control); in assay [5], 1.25 fold enrichment (6-mer frequency, TF over GST control); in [6], 1.14 fold enrichment (6-mer frequency, TF over GST control). The binding signal is 1.22 fold enrichment (6-mer frequency, TF over GST control) in assay [7]; 1.19 fold enrichment (6-mer frequency, TF over GST control) in [8]; 1.25 fold enrichment (6-mer frequency, TF over GST control) in [9].
